This note sets out measurements from article PMC7862700, “An all-to-all approach to the identification of sequence-specific readers for epigenetic DNA modifications on cytosine”.

What all share (test): DAPPL (digital affinity profiling via proximity ligation, sequencing); 10 mM Tris-HCl pH 7.5, 50 mM NaCl, 1 mM DTT, 4% glycerol, room temperature, 30 min; GST-TFs on glutathione beads, 16-mer random dsDNA library, 0.1% formaldehyde crosslink after washing; high values mean tight binding
The target of one assay is T1, FEV (Homo sapiens, UniProt Q99581 1-238).
T1 sequence: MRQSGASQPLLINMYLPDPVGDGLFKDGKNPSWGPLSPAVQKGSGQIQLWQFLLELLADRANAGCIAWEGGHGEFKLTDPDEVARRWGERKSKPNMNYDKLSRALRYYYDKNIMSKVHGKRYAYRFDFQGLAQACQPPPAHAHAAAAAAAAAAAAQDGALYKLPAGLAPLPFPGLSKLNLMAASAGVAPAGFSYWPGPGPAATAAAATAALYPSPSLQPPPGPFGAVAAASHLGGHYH
Conditions: protein: recombinant; tags: N-terminal GST; dsDNA, one strand shown. In outline: (§1)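 Binding signal is each hexamer's read frequency for a factor divided by its frequency in the tag-only sample. The factors were GST-fused human transcription factors from yeast, captured on glutathione beads, DNA-barcoded and pooled with that sample. Pools were incubated with 200 nmole of a random double-stranded 16-mer DNA library in Tris/NaCl/DTT/glycerol buffer at room temperature for 30 min, then washed, crosslinked with 0.1% formaldehyde, proximity-ligated with BsaI/T4 ligase (1 h, 37 °C), PCR-amplified and sequenced on an Illumina NextSeq500.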

A further assay addresses ETV5 (Homo sapiens, UniProt P41161 1-510). The conditions noted are these: protein: recombinant; tags: N-terminal GST; dsDNA, one strand shown. An outline of the steps:
as §1

The next assay addresses HSF1 (Homo sapiens, UniProt Q00613 1-529). The conditions noted are these: protein: recombinant; tags: N-terminal GST; chain copies: 3; dsDNA, one strand shown. An outline of the steps:
as §1

The target in another assay is T2, SPIC (Homo sapiens, UniProt Q8N5J4 1-248).
T2 sequence: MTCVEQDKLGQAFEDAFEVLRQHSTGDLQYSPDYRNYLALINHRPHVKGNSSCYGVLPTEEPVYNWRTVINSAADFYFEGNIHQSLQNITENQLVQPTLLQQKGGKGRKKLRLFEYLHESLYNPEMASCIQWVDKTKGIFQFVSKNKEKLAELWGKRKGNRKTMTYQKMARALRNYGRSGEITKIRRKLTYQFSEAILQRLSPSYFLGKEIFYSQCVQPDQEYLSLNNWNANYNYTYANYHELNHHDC
The conditions noted are these: protein: recombinant; tags: N-terminal GST; dsDNA, one strand shown. An outline of the steps: as §1

In the next assay the target is ELF4 (Homo sapiens, UniProt Q99607 1-663). The conditions noted are these: protein: recombinant; tags: N-terminal GST; dsDNA, one strand shown. An outline of the steps: as §1
The next assay has as its target T3, ELK4 (Homo sapiens, UniProt P28324-2 1-405).
T3 sequence: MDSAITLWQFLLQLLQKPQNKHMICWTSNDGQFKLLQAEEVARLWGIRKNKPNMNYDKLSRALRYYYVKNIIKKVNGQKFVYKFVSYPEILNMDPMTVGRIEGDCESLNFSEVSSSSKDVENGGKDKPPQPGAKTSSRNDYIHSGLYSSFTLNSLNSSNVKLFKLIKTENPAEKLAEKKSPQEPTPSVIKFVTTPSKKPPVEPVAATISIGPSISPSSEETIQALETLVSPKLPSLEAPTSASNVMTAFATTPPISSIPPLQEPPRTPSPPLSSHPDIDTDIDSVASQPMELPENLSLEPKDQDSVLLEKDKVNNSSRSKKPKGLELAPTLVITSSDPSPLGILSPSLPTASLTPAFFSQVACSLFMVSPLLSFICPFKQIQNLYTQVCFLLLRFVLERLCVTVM
The conditions noted are these: protein: recombinant; tags: N-terminal GST; dsDNA, one strand shown. In outline: as §1

The target in another assay is T4, ETV2 (Homo sapiens, UniProt O00321 1-342).
T4 sequence: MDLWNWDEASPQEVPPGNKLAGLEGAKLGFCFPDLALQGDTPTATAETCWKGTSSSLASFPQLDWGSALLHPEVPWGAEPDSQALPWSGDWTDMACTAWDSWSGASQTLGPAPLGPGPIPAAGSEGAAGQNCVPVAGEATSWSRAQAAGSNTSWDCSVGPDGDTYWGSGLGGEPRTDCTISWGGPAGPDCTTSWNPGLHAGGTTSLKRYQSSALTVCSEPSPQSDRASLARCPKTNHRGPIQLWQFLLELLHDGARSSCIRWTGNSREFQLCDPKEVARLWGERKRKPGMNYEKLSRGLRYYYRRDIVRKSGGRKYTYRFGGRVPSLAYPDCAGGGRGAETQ
Conditions: protein: recombinant; tags: N-terminal GST; dsDNA, one strand shown. An outline of the steps: as §1

Another assay deals with T5, ELF3 (Homo sapiens, UniProt P78545 1-371).
T5 sequence: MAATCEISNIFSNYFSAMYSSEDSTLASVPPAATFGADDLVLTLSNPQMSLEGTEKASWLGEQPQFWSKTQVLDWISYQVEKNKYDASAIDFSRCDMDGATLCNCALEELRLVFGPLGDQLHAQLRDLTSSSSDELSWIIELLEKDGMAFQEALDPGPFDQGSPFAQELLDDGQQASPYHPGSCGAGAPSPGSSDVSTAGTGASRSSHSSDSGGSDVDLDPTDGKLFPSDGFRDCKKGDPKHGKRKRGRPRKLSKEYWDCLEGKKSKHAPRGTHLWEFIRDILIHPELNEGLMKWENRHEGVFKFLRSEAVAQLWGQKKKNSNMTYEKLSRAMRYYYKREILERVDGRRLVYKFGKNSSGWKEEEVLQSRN
The conditions noted are these: protein: recombinant; tags: N-terminal GST; dsDNA, one strand shown. An outline of the steps: as §1

A further assay concerns the target CRX (Homo sapiens, UniProt O43186 1-299). Conditions: protein: recombinant; tags: N-terminal GST; dsDNA, one strand shown. An outline of the steps:
as §1

The target of another assay is ETV1 (Homo sapiens, UniProt P50549 1-477). Conditions: protein: recombinant; tags: N-terminal GST; dsDNA, one strand shown. In outline: as §1
The target in another assay is T6, ERF (Homo sapiens, UniProt P50548 1-548).
T6 sequence: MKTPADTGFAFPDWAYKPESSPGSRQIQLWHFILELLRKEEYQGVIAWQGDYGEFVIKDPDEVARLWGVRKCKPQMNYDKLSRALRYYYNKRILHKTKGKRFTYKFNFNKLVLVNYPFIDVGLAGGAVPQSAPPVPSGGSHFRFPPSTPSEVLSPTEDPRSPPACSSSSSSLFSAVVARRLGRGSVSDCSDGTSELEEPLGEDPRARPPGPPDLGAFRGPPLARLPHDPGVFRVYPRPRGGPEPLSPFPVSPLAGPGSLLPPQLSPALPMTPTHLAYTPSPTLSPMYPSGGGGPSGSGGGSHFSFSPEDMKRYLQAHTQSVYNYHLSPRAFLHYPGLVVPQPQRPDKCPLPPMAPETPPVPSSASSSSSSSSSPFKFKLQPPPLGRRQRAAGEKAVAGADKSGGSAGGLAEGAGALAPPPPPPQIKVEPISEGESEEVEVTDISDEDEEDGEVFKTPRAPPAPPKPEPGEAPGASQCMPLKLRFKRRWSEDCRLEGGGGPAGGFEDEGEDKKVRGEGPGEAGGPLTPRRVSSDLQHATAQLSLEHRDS
Conditions: protein: recombinant; tags: N-terminal GST; dsDNA, one strand shown. An outline of the steps:
as §1

For a further assay, the target named is T7, ETV3L (Homo sapiens, UniProt Q6ZN32 1-361).
T7 sequence: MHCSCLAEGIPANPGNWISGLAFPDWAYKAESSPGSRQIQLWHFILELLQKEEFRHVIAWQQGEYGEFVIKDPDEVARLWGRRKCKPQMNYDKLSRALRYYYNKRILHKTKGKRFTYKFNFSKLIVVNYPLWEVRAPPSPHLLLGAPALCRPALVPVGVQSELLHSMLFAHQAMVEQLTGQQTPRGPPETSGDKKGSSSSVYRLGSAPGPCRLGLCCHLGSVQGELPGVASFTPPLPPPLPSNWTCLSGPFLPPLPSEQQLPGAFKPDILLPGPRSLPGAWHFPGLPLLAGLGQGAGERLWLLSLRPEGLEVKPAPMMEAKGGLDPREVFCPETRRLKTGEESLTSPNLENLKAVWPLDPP
The conditions noted are these: protein: recombinant; tags: N-terminal GST; dsDNA, one strand shown. An outline of the steps: as §1

A further assay concerns the target T8, ETS2 (Homo sapiens, UniProt P15036 1-469).
T8 sequence: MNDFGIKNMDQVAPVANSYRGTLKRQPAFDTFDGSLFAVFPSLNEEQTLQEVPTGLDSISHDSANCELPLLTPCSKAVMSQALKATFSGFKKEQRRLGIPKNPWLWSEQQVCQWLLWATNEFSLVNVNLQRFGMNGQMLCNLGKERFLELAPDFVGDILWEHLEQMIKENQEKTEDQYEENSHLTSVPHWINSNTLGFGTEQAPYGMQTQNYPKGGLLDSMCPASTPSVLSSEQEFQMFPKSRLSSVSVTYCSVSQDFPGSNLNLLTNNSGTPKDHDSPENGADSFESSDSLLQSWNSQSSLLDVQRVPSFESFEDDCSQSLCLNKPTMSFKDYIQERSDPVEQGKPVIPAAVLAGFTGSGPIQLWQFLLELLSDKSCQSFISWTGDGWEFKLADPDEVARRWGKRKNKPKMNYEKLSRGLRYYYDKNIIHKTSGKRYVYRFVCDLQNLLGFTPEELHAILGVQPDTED
The conditions noted are these: protein: recombinant; tags: N-terminal GST; dsDNA, one strand shown. In outline:
as §1

Another assay has as its target T9, SPDEF (Homo sapiens, UniProt O95238 1-335).
T9 sequence: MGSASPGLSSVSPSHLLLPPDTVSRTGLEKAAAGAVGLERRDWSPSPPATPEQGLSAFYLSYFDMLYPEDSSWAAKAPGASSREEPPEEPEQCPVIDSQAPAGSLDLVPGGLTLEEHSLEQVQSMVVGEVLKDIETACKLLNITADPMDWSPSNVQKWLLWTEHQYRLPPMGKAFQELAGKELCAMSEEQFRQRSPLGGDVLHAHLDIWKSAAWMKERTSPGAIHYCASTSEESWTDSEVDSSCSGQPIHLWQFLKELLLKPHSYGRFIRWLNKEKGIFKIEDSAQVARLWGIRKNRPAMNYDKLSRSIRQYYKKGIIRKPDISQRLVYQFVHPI
The conditions noted are these: protein: recombinant; tags: N-terminal GST; dsDNA, one strand shown. In outline: as §1

In a further assay the target is T10, ETV7 (Homo sapiens, UniProt Q9Y603 1-341).
T10 sequence: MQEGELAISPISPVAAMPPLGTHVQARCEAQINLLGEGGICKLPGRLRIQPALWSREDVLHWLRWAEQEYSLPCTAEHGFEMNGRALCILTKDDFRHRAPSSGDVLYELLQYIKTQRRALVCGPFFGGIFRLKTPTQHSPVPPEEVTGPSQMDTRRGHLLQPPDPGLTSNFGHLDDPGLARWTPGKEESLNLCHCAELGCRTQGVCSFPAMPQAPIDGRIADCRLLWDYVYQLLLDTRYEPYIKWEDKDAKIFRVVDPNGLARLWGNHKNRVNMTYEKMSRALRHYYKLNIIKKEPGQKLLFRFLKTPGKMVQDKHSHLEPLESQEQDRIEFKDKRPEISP
The conditions noted are these: protein: recombinant; tags: N-terminal GST; dsDNA, one strand shown. An outline of the steps: as §1

A further assay concerns the target T11, ELF5 (Homo sapiens, UniProt Q9UKW6-2 1-255).
T11 sequence: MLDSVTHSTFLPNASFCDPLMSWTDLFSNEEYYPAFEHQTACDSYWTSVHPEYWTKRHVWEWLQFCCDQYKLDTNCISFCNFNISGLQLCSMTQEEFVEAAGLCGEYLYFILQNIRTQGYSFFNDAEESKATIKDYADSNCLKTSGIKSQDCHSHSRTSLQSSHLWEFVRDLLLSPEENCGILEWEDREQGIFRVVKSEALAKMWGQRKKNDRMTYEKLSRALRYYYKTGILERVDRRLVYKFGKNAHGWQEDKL
The conditions noted are these: protein: recombinant; tags: N-terminal GST; dsDNA, one strand shown. An outline of the steps:
as §1

The next assay deals with T12, ETV3 (Homo sapiens, UniProt P41162-2 1-143).
T12 sequence: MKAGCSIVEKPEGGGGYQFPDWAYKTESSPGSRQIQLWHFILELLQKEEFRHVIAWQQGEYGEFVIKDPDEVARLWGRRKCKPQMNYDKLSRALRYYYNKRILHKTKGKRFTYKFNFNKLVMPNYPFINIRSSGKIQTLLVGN
The conditions noted are these: protein: recombinant; tags: N-terminal GST; dsDNA, one strand shown. In outline:
as §1

In another assay the target is ETV6 (Homo sapiens, UniProt P41212 1-452). The conditions noted are these: protein: recombinant; tags: N-terminal GST; dsDNA, one strand shown. An outline of the steps: as §1
Sequence of ETV6 (P41212 whole entry): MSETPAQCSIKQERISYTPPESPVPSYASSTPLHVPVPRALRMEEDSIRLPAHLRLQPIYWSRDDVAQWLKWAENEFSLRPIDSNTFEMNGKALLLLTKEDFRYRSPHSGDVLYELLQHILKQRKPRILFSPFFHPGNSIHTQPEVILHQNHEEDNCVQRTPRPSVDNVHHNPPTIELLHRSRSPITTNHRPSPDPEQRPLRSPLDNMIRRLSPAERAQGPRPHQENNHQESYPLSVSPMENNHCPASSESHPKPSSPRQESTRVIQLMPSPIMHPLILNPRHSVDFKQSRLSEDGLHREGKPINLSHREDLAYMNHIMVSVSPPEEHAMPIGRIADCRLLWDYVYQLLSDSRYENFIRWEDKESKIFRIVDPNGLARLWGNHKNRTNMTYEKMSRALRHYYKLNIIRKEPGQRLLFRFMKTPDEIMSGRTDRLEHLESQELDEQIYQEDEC

Sequence of ETV5 (P41161 whole entry): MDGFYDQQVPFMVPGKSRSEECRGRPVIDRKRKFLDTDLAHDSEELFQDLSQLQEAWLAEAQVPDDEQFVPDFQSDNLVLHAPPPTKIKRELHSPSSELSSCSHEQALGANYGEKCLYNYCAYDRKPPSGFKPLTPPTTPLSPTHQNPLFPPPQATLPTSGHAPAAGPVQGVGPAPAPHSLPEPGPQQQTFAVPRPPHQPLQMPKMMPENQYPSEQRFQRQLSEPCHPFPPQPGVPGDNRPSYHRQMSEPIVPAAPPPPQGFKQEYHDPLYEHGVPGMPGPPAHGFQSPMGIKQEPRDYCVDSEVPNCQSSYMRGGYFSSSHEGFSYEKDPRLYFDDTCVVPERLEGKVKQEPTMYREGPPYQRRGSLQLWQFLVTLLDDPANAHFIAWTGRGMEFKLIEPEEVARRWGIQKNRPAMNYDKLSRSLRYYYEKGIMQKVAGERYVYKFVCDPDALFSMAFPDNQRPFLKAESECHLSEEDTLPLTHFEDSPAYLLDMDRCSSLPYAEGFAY
Sequence of CRX (O43186 whole entry): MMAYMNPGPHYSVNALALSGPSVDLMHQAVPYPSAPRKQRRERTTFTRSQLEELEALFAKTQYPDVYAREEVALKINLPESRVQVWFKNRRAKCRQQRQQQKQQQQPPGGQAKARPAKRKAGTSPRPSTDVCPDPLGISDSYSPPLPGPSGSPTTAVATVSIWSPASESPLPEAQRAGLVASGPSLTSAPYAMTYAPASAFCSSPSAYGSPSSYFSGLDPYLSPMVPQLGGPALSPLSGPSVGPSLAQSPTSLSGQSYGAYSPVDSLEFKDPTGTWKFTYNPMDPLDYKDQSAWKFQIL
Sequence of ETV1 (P50549 whole entry): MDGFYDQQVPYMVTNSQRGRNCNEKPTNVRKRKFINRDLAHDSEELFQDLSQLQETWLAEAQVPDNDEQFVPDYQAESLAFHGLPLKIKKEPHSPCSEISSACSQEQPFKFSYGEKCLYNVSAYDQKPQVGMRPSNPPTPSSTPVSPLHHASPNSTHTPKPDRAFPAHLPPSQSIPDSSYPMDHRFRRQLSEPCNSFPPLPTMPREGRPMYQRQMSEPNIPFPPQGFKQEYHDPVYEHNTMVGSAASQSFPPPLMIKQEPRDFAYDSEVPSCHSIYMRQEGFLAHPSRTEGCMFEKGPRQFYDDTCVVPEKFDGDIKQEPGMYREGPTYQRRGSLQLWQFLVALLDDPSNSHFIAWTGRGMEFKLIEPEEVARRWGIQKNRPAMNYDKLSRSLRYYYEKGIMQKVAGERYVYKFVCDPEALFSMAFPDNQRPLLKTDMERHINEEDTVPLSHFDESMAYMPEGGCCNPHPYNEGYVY
Sequence of ELF4 (Q99607 whole entry): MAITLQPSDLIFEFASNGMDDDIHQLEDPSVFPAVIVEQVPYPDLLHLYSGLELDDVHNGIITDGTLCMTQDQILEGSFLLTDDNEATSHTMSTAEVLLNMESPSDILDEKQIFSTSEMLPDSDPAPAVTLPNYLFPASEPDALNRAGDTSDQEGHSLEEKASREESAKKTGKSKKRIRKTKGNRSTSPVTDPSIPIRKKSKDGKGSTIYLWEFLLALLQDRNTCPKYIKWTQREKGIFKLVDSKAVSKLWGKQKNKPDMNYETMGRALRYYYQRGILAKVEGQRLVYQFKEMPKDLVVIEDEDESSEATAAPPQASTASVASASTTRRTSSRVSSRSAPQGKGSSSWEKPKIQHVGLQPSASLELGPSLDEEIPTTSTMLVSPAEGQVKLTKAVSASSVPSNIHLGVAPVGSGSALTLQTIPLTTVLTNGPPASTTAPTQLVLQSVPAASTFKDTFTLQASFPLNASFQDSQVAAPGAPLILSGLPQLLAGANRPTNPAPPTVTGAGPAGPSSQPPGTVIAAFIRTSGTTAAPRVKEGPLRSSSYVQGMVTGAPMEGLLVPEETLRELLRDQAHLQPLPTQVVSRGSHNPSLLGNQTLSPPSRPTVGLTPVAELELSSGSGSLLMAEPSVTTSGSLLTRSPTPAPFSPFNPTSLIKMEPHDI
Sequence of HSF1 (Q00613 whole entry): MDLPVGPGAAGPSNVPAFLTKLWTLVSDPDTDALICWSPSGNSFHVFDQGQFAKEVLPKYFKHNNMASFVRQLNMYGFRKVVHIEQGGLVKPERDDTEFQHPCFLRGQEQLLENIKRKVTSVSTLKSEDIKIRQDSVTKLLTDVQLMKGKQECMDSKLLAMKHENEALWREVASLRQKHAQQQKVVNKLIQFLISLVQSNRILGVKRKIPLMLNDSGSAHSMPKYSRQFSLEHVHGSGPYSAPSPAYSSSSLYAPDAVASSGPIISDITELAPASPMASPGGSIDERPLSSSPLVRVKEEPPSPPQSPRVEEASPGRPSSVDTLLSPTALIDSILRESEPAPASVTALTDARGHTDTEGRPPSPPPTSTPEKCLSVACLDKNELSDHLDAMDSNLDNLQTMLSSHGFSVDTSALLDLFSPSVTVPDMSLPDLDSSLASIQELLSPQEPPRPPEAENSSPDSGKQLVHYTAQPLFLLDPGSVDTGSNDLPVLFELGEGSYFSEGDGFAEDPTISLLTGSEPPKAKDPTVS

Consider GTCTCG, for which the binding signal with FEV is 1.3 fold enrichment (6-mer frequency, TF over GST control); with ETV5 it was 1.25 fold enrichment (6-mer frequency, TF over GST control); in the assay with HSF1 it was 1.55 fold enrichment (6-mer frequency, TF over GST control); with SPIC, 1.21 fold enrichment (6-mer frequency, TF over GST control); with ELF4 it was 1.43 fold enrichment (6-mer frequency, TF over GST control); with ELK4, 1.3 fold enrichment (6-mer frequency, TF over GST control). Also, the binding signal was 1.03 fold enrichment (6-mer frequency, TF over GST control) with ETV2; 1.35 fold enrichment (6-mer frequency, TF over GST control) in the assay with ELF3; 1.06 fold enrichment (6-mer frequency, TF over GST control) in the assay with CRX; 1.35 fold enrichment (6-mer frequency, TF over GST control) with ETV1; 1.29 fold enrichment (6-mer frequency, TF over GST control) with ERF; 1.29 fold enrichment (6-mer frequency, TF over GST control) with ETV3L. Also, the binding signal was 1.37 fold enrichment (6-mer frequency, TF over GST control) with ETS2; 1.09 fold enrichment (6-mer frequency, TF over GST control) in the assay with SPDEF; 1.28 fold enrichment (6-mer frequency, TF over GST control) with ETV7; 1.26 fold enrichment (6-mer frequency, TF over GST control) in the assay with ELF5; 1.33 fold enrichment (6-mer frequency, TF over GST control) with ETV3; 1.32 fold enrichment (6-mer frequency, TF over GST control) in the assay with ETV6.
